High-throughput results from PubChem BioAssay.
TDP1 cell CPT: growth inhibition of DT40 Tdp1-/-;hTDP1 cells with camptothecin (screen for TDP1 inhibitors) | 12% of 420,000 active | chicken DT40 Tdp1-/-;hTDP1 cells + 20 nM CPT, ATP luminescence, 48 h | Potency, µM (highest dose often 46.2 µM), for inactives: at the top dose activity change, negative = growth inhibition, most hits filed as inhibitors | AID 686979; further: nearly all actives have a fitted effect of over 55% in size
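Cell growth measured by CellTiter-Glo luminescence after a minimum 48 h, 37 C compound exposure with 20 nM CPT in Tdp1-knockout DT40 cells stably expressing hTDP1, seeded 400/well; qHTS titration format.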
PLK1 PBD inh: blocks phosphopeptide binding to human PLK1 polo-box domain; 2.8% of 360,000 active; Potency, µM, inactives show max response, negative = inhibition, most hits filed as inhibitors; Plk1 PBD binding of FITC phosphopeptide, fluorescence polarization; P53350; further: series mostly up to about 57 µM; nearly all actives have a fitted effect of over 65% in size
DT40 TDP1 no CPT: qHTS for Inhibitors of human tyrosyl-DNA phosphodiesterase 1 (TDP1): qHTS in cells in absence of CPT | DT40 Tdp1-/- hTDP1 cells, no CPT, ATP luminescence, 48 h | Potency, µM (series often up to 46.2 µM), for the others: at the highest dose activity change, negative = growth inhibition, hits mostly inhibitors | 15% of 420,000 active; further: nearly all actives have a fitted effect of over 55% in size
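Cells were dispensed at 400 per well, compounds added by pin tool, plates incubated ≥48 hr at 37 °C, then CellTiter-Glo added for 30 min at room temperature before luminescence reading. Line: DT40 Tdp1-/- complemented with hTDP1; camptothecin omitted.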
TDP1 inh: TDP1 (human) enzyme inhibition; Q9NUW8; recombinant TDP1, AlphaScreen DNA substrate cleavage; Potency, µM (doses to about 130 µM), for the others: at the top dose activity change, negative = inhibition, most hits filed as inhibitors; 0.28% of 350,000 active; further: nearly all actives have a fitted effect of over 40% in size
Target sequence (Q9NUW8 whole entry, looked up): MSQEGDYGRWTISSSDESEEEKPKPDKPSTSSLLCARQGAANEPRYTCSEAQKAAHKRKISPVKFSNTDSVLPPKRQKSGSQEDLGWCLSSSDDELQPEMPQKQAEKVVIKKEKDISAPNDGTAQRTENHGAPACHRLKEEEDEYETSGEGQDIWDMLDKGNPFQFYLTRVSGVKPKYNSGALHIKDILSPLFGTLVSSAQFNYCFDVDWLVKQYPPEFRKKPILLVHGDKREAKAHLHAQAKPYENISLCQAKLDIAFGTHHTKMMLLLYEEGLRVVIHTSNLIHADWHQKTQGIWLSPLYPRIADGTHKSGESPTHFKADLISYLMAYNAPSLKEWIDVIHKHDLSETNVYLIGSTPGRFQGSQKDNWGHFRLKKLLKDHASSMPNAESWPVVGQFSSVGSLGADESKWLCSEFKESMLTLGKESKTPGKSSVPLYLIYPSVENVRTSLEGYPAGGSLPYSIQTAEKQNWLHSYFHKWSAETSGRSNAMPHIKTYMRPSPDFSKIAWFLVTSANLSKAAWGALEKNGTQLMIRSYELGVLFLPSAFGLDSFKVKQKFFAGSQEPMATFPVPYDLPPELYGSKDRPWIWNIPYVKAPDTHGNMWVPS
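AlphaScreen read-out: signal falls as enzyme removes the 3' tyrosine-FITC from a 5'-biotinylated DNA oligo (15 nM, 5 min, RT). Enzyme was E. coli-made recombinant Tdp1 at 1 nM, exposed to compound for 15 min beforehand; beads 10 ug/ml, 10 min.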
KAT2A inh: blocks human GCN5L2 histone acetyltransferase; Q92830; GCN5L2 HAT assay, ThioGlo1 CoA-SH fluorescence; Potency, µM (highest dose often 58.9 µM), without a hit: top-dose activity change, negative = inhibition, most hits filed as inhibitors; 0.21% of 390,000 active; AID 504327
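Free CoA generated was detected with ThioGlo1 (50uM) fluorescence at Ex340nm/Em540nm, read immediately and after 20 min at room temperature. Enzyme, 20 nM in HEPES pH 7.5 buffer, saw compounds 15 min before adding 75uM H3(1-25) peptide and 70uM acetyl-CoA.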
VDR inhibitor: vitamin D3 receptor (human) inhibition. Potency, µM, without a hit: max response, negative = inhibition, hits mostly inhibitors. VDR-SRC2-3 peptide fluorescence polarization, 2 h. P11473. 0.93% of 400,000 active
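Reagent solutions, kept cold and dark, are dispensed first; compounds are then pinned in at 23 nl, plates briefly spun, and incubated 2 h at ambient temperature. Inhibition of VDR–SRC2-3 peptide binding is read by fluorescence polarization.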
Active calls of the source: *; ? = inconclusive; · = not tested or not shown; [ ] = remark or other dose. Sampled rows, rich in hits. Any-hit rate of the full collection: about 18%. The call rests on the fitted dose curve; in most records, active means well fitted curve in the direction sought with a large enough effect; inconclusive means small, poorly fitted or top-dose-only effect, or another doubt; inactive means no such curve, though single readings can be large; an effect the other way counts as inactive or inconclusive. On the % scale 0 is the no-effect control and ±100 the full control effect; potency means the concentration at half of the fitted maximal effect.

SMILES	TDP1 cell CPT	PLK1 PBD inh	DT40 TDP1 no CPT	TDP1 inh	KAT2A inh	VDR inhibitor
O=C(CSc1nc2ccccc2nc1SCC(=O)N1CCCCC1)N1CCCCC1	16µM*	-4%	?	9%	-2%	5%
CCOc1cc(C2NN=C(c3ccccc3)S2)ccc1OCc1ccccc1Cl (stereo not given)	?	?	16µM*	·	-8%	-29%
CCc1ccc(C(=O)c2cn(CC(=O)Nc3ccc4c(c3)OCO4)c3ccc(OC)cc3c2=O)cc1	?	·	?	·	-27%	1%
CNc1nc(-c2ccccc2)c2sccc2n1	?	-2%	?	·	·	·
Cc1noc(C)c1COc1ccccc1C(=O)N1CCN(S(=O)(=O)c2cccc(Cl)c2)CC1	-14%	-9%	-17%	0%	3%	?
CCOC(=O)c1[nH]c(C)c(C(=O)Nc2ccc(C)c(F)c2)c1C	10µM*	-2%	18µM*	6%	2%	-1%
O=c1c2ccccc2nc(COc2ccccc2)n1/N=C/c1cc([N+](=O)[O-])ccc1O	6.5µM*	-10%	13µM*	-1%	2%	-6%
COc1ccc(-n2ccc(=O)c3c2CCCC3=O)cc1	-2%	0%	-24%	-4%	-1%	-8%
Cc1cc[n+](CC2OCc3ccccc3CO2)cc1	?	3%	18µM*	-6%	-4%	0%
COC(=O)CCCC1=CC2=C(c3ccccc3)C(=O)C(C)(OC(=O)C3CCCC3)C(=O)C2=CN1Cc1ccc2c(c1)OCO2 (stereo not given)	23µM*	-2%	?	7%[12.3 µM]	18%	-4%
COc1ccc(C(=O)Oc2ccc(C(c3c(C)[nH][nH]c3=O)c3c(C)[nH][nH]c3=O)cc2)cc1	-10%	·	-15%	·	1%	-25%
COc1ccc(OC)c(C=NNC(=O)c2ccccc2NS(=O)(=O)c2cccs2)c1	-11%	-13%	-6%	-1%	-19%	14%
CCOC(=O)C1CCCN(C(=O)c2cc(COc3ccc(C)nc3)on2)C1 (stereo not given)	?	-7%	?	1%	-2%	5%
Cc1cc(C)cc(NC(=O)CCc2nc3sc4c(c3c(=O)[nH]2)CCCC4)c1	4.6µM*	0%	10µM*	·	-13%	-7%
COc1ccc(Nc2cc(C)c3cc(NC(=O)c4cc(OC)cc(OC)c4)ccc3n2)cc1	9.2µM*	·	7.3µM*	9%	-14%	-1%
O=C(CN1C(=O)c2cccc3cccc1c23)Nc1cccnc1	-17%	30µM*	?	-4%	-11%	7%
CN(CCN(C)C(=O)c1[nH]cnc1C(=O)Nc1ccccc1)C(=O)c1[nH]cnc1C(=O)Nc1ccccc1	-3%	2%	?	1%	0%	-13%
O=C(Nc1ccc(OC(F)F)cc1)c1cc(S(=O)(=O)N2CCCCC2)ccc1N1CCOCC1	-12%	3%	5%	2%	-8%	-12%
O=C(Nc1ccc(Oc2cccc(C(F)(F)F)c2)nc1)c1cccs1	21µM*	-10%	16µM*	-8%	-9%	8%
CONC(=O)C[C@@H](C#N)NC(=O)[C@@H]1CCCN1C(=O)[C@@H](NC(=O)c1ccc(N)c(Cl)c1)C(C)(C)C	·	·	·	-6%	·	·
COc1cccc(Nc2nc(-c3sc(NC(=O)CC(C)C)nc3C)cs2)c1	13µM*	-17%	23µM*	2%	-3%	-6%
Cc1cc(F)ccc1-c1cc(C(=O)NCc2cc(C(F)(F)F)cc(C(F)(F)F)c2)[nH]n1	-21%	-1%	-23%	·	·	·
Cc1ccccc1C(=O)N1CCC2CC1c1cc(Cl)ccc12 (stereo not given)	-24%	-6%	?	·	·	-14%
CCOC(=O)N1CCC(NC(=O)c2cc(C(=O)Nc3ccc(F)cc3F)ccc2CO)CC1	-25%	1%	-24%	0%	-6%	-17%
N#Cc1c(NC(=O)CCC(=O)O)sc2c1CCCC2	0.58µM*	-16%	0%	-2%	-1%	-1%
CC(=O)c1c(C)[nH]c(C(=O)CN(C)CC(=O)Nc2ccccc2Cl)c1C	?	-5%	21µM*	3%	-6%	8%
C=CCN(CC=C)C(=O)c1cccc(S(=O)(=O)N2c3ccccc3CC2C)c1 (stereo not given)	16µM*	-7%	16µM*	4%	15%	60%
CCNC(=O)Cc1ccc(NC(=O)N2CCCCc3ccccc32)cc1	-14%	·	-11%	8%	-2%	9%
